Data as given in PubChem BioAssay (EPA / NIEHS).
Calls of active or inactive are those of the source. How the source made its calls: active means hit-call score of the fitted dose curve at least 0.9, where 1 is the maximum; inactive means score below 0.9.

Assay: ATG_RORE_CIS: Attagene CIS-FACTORIAL HepG2 Assay for human RAR-related Orphan Receptor Element (RORE) (AID 2282959)
Settings: HepG2 Attagene cis-factorial RORE reporter, mRNA; actives raise or lower the signal
Experimental: ATG_CIS is a cell-based, multiplexed-readout assay that uses HepG2, a human liver cell line, with measurements taken at 24 hours after chemical dosing in a 24-well plate.ATG_RORE_CIS is one of 52 assay component(s) measured or calculated from the ATG_CIS assay. It is designed to make measurements of mRNA induction, a form of inducible reporter, as detected with fluorescence intensity signals by Reverse transcription polymerase chain reaction (RT-PCR) and Capillary electrophoresis technology.Data from the assay component ATG_RORE_CIS was analyzed into 1 assay endpoint. This assay endpoint, ATG_RORE_CIS, was analyzed with bidirectional fitting relative to DMSO as the negative control and baseline of activity. Using a type of inducible reporter, measures of mRNA for gain or loss-of-signal activity can be used to understand the reporter gene at the transcription factor-level as they relate to the gene RORA and RORB and RORC. Furthermore, this assay endpoint can be referred to as a primary readout, because this assay has produced multiple assay endpoints where this one serves a reporter gene function. To generalize the intended target to other relatable targets, this assay endpoint is annotated to the nuclear receptor intended target family, where the subfamily is orphan.
Human liver HepG2 cells are transiently transfected with multiple reporter transcription units (MRTUs) in 6-well plates using FuGene 6 reagent (Roche; 3 ml FuGene/1 mg DNA). The MRTU constructs are regulated by a cis-regulating element (promoter). […] A major difference between the CIS and TRANS system is that in CIS activities of endogenous TFs are measured, whereas the TRANS assay evaluates changes in activities of exogenous, chimeric NR-Gal4 proteins. […] At the end of 24 hour incubation, total RNA was isolated using TriZol reagent (Invitrogen). The isolated RNA is then reverse-transcribed using oligo(dT) primer and Mo-MLV reverse transcriptase (Invitrogen) with DNAse I (Ambion) treatment for 30 min. The one-tenth of the produced cDNA was amplified by PCR using Taq DNA polymerase (Invitrogen) and two reporter sequence-specific primers. The PCR products were fluorescently labeled by primer extension with 6-arboxyfluorescein (6-FAM) 5'-labeled reporter sequence-specific primer (2 min at 95 C, 20 s at 68 C and 10 min at 72 C) and these products were digested with 5U of HpaI (New England Biolabs) for 2h at 37 C. The fragments were purified using Qiaquick PCR columns (Qiagen), analyzed on an ABI 3130xL genetic analyzer (Applied Biosystems) with peak positions identified by using a set of X-rhodamine (ROX)-labeled MapMarker1000 molecular weight standards (BioVentures). The raw capillary electrophoresis data was processed using Attagraph software (Attagene).
In the case of `C=CCOCC(CC)(CO)COCC=C`, the outcome is reported as “inactive”.
With `CC[N+](CC)(CC(=O)Nc1c(C)cccc1C)Cc1ccccc1` (tested in a mixture with another compound) the outcome was “inactive”.
In the case of `CCCCCCCCCCC1CO1` (stereo not given), the outcome is reported as “inactive”.
In the case of `O=C1NC(=O)C2CC=CCC12` (stereo not given), the outcome is reported as “inactive”.
For `CO[Si](CCCNCCN)(OC)OC`, the outcome was “inactive”.
In the case of `CCCCOC(=O)COc1ccc(Cl)cc1Cl`, the outcome is reported as “inactive”.
For `c1cc(N(CC2CO2)CC2CO2)ccc1Cc1ccc(N(CC2CO2)CC2CO2)cc1` (stereo not given), the outcome was “inactive”.
With `CCOC(=O)c1ccccc1` the outcome was “inactive”.
With `Cc1cc(-n2nc3ccc(Cl)cc3n2)c(O)c(C(C)(C)C)c1` the outcome was “inactive”.
With `CC1=NN(c2cc(Cl)c(S(=O)(=O)O)cc2Cl)C(=O)C1N=Nc1ccc(S(=O)(=O)O)cc1` (stereo not given) the outcome was “inactive”.
With `O=C(O)/C=C\C(=O)O` the outcome was “inactive”.
For `C1=CCC=C1`, the outcome was “inactive”.
With `OCCOCCOCCOCCOCCO` the outcome was “inactive”.
With `COC(=O)c1ccccc1` the outcome was “inactive”.
With `O=C1CCCCCCCCCCCCCC1` the outcome was “inactive”.
With `Clc1ccc(Sc2cc(Cl)c(Cl)cc2Cl)cc1` the outcome was “inactive”.
With `CCCCCCCCCCCCCC` the outcome was “inactive”.
With `NCc1ccccc1` the outcome was “inactive”.
For `CCCC(=O)OC/C=C(\C)CCC=C(C)C`, the outcome was “inactive”.
With `Cc1cc(O)cc(C)c1Cl` the outcome was “inactive”.
For `CN(C)N=Nc1ccccc1`, the outcome was “inactive”.
For `Clc1ccccn1`, the outcome was “inactive”.
With `C[C@H]1C[C@H]2[C@@H]3CCC4=CC(=O)C=C[C@]4(C)[C@@]3(F)[C@@H](O)C[C@]2(C)[C@@]1(O)C(=O)CO` the outcome was “inactive”.
With `CCC(C)NC(N)=O` (stereo not given) the outcome was “inactive”.
With `[O-][n+]1ccc(Cl)cc1` the outcome was “inactive”.
With `O=C(O)Cc1c[nH]c2ccccc12` the outcome was “inactive”.
In the case of `O=C(C1CCCCC1)N1CC(=O)N2CCc3ccccc3C2C1` (stereo not given), the outcome is reported as “inactive”.
In the case of `CCC(C)=NO`, the outcome is reported as “inactive”.
For `CC(=O)Nc1c(I)c(NC(C)=O)c(I)c(C(=O)O)c1I`, the outcome was “inactive”.
In the case of `CCCCCCC(O)CCCCCCCCCCC(=O)OC` (stereo not given), the AC50 is reported as 21.8 µM (active).
With `CCO[Si](CCCN)(OCC)OCC` the outcome was “inactive”.
In the case of `CC=CC(=O)O`, the outcome is reported as “inactive”.
For `NC(N)=Nc1nc(CSCCC(N)=NS(N)(=O)=O)cs1`, the outcome was “inactive”.
For `Nc1nnc(-c2ccc([N+](=O)[O-])o2)o1`, the outcome was “inactive”.
For `O=S(=O)(O)c1cccc2ccccc12`, the outcome was “inactive”.
For `COC(=O)/C=C\C(=O)OC`, the outcome was “inactive”.
In the case of `c1ccc2c(c1)Oc1ccccc1S2`, the outcome is reported as “inactive”.
For `CCCC[N+]1(C)CCCC1`, the outcome was “inactive”.
For `CCOC(=O)CC(=O)OCC`, the outcome was “inactive”.
In the case of `CCCC(=O)OC`, the outcome is reported as “inactive”.
